# Assay results taken from PubChem BioAssay (NCI).
# This is part of a sample that, as a whole, favours compounds with a hit. Of some 83,000 tested, about 20% had one in any assay.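 Values shown are percent growth following 48 h exposure of cells in 96-well plates to a single concentration of compound; below 10 was considered active.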 Calls of active or inactive are those of the source.
# Test system: SK-OV-3 ovarian
# Assay: NCI-60 one-dose screen, 48 h (100 = growth as untreated, 0 = no growth, -100 = all killed)
# Conditions: 10 µM unless noted
row,SMILES,growth
1,O=C(COc1ccc2c(c1)CCCC(=O)N2)NCc1ccccc1,89.5% (inactive)
2,COc1ccc(Cc2nn(CC(=O)N/N=C/c3ccc(F)cc3)c(=O)c3c(C)noc23)cc1,-72.1% (active)
3,O=C(O)Cn1c(O)c(/C=C2/C=c3cc4c(cc3=NC2=O)OCCO4)sc1=S,129% (inactive)
4,CC(=O)/C=C/c1cccc2c1C(=O)NC(C)(c1cc3cc(Br)ccc3oc1=O)N2 (configuration not stated),52.6% (inactive)
5,CCN(CC)c1ccc(/C=N/Nc2nc(-c3ccc(Br)cc3)cs2)c(O)c1,103% (inactive)
6,CC1(C)CC[C@]2(C(=O)O)CC[C@]3(C)C(=CCC4[C@@]5(C)C[C@@H](O)[C@@H]6OC(c7ccco7)OC[C@@]6(C)C5CC[C@]43C)C2C1 (some centres not stated),75.6% (inactive)
7,CC(=O)OCC1OC(OC2C(COC(C)=O)OC(n3cc(COc4ccc5ccc(=O)oc5c4)nn3)C(OC(C)=O)C2OC(C)=O)C(OC(C)=O)C(OC(C)=O)C1OC(C)=O (configuration not stated),109% (inactive)
8,CC1(C)CC[C@]2(C(=O)Nc3ccc(Br)cc3)CC[C@]3(C)C(=CCC4[C@@]5(C)C[C@@H](O)[C@H](O)[C@@](C)(CO)C5CC[C@]43C)C2C1 (some centres not stated),4.34% (active)
9,C#CCOc1ccc(/C=N/Nc2nc(-c3cc4cc(OC)ccc4oc3=O)cs2)cc1OC,71% (inactive)
10,COc1cc(-c2nc3cc(Cl)c(Cl)cc3[nH]2)ccc1OCc1nnc(-c2cccs2)o1,47.8% (inactive)
11,C=C1CC[C@@H]2[C@]3(C)COC(c4ccccc4)O[C@@H]3CC[C@@]2(C)[C@@H]1C/C=C1/C(=O)OCC1OC(C)=O (some centres not stated),93.7% (inactive)
12,Cc1sc2c(c1C)C(c1ccc(Cl)cc1)=N[C@@H](CC(=O)NCCCCCNC(=O)COc1ccc(C3CCC(=O)NC3=O)cc1)c1nnc(C)n1-2 (some centres not stated),-16.9% (active)
